Assay outcomes (PubChem BioAssay)
Pf growth 48h: Primary qHTS for delayed death inhibitors of the malarial parasite plastid, 48 hour incubation; P. falciparum luciferase growth in erythrocytes, 48 h; Potency, µM (titrated, usually from 28.7 µM), usual class: inhibitors; actives 5.9% (n = 310,000)
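Luminescence readout; reporter = integrated firefly luciferase in P. falciparum. RBC culture at 2% hematocrit, 0.1% parasitemia final, 37 C/5% CO2; decreased signal taken as growth inhibition.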
Pf growth 96h: Primary qHTS for delayed death inhibitors of the malarial parasite plastid, 96 hour incubation; P. falciparum luciferase reporter growth, 96 h; Potency, µM (highest dose often 28.7 µM), usual class: inhibitors; actives 6.9% (n = 320,000); AID 504834, 2011
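Two-generation exposure (96 h) targets delayed-death phenotype. Reporter parasites carrying integrated firefly luciferase, in red cells at 2% hematocrit and 0.05% parasitemia final, kept at 37 C, 5% CO2; luminescence loss indicates inhibition.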
Shiga toxin inh: A qHTS for Small Molecule Inhibitors of Shiga Toxin; Vero cells, Shiga toxin protein synthesis inhibition reporter; inhibition, % at 38.7 µM; actives 9.2% (n = 290,000); AID 2315, 2010; in the data active = inhibition mostly above about 28%, no sharp cut-off; inactive = mostly below about 43%
HCV inh: qHTS Assay for Inhibitors of Hepatitis C Virus (HCV). Huh7.5.1 HCVcc-Cre infection, luciferase reporter, 44 h. Potency, µM (series often up to 41.8 µM), hits mostly inhibitors. actives 3.4% (n = 340,000). AID 651820, 2012
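Whole-lifecycle infectious HCVcc-Cre system; cells 1,000/well, compound then virus (~0.5 moi) added 4 h after plating, 44 h culture. Luciferase read 15 sec following 15 min substrate incubation, room temp.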
AMA1 RON2 block: qHTS for Inhibitors of AMA1-RON; Towards Development of Antimalarial Drug Lead: Primary Screen; Plasmodium falciparum AMA1 (3D7) - RON2 peptide interaction; actives 0.2% (n = 360,000); AlphaScreen AMA1-biotinylated RON2 peptide binding; Potency, µM (series often up to 58.2 µM), hits mostly inhibitors; also: nearly all actives have a fitted effect of over 45% in size
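AMA1 (3D7) with his tag at 25 nM final met compounds first, then biotinylated RON2 peptide at 25 nM; detection used donor plus acceptor beads, 10 µg/mL apiece, read by AlphaScreen after 30 min at room temperature.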
CHX counter: Cycloheximide Counterscreen for Small Molecule Inhibitors of Shiga Toxin; AID 2314, 2010; cell reporter, cycloheximide protein synthesis inhibition counterscreen; max response, %; actives 12% (n = 300,000); in the data active = max response mostly above about 13%, no sharp cut-off; inactive = mostly below about 14%; also: read at 38.3 µM for the half of the compounds with a filed dose
A number is an active result; - = inactive; ? = inconclusive; . = not tested or not shown; [ ] = remark or other dose. Hits are enriched below; roughly 21% of the tested compounds scored in any of these assays. Unless noted, calls follow the shape of the dose curve; as a rule, active = well fitted curve in the direction sought with a large enough effect; inconclusive = small, poorly fitted or top-dose-only effect, or another doubt; inactive = no such curve, though single readings can be large; an effect the other way counts as inactive or inconclusive.

SMILES	Pf growth 48h	Pf growth 96h	Shiga toxin inh	HCV inh	AMA1 RON2 block	CHX counter
O=C(c1cccc(NC2=NC3CS(=O)(=O)CC3S2)c1)N1CCN(c2cccc(Cl)c2)CC1 (centres undefined)	-	-	-	-	-	-
O=C(N/N=C/c1ccccn1)c1cccc(NC(=O)c2ccccc2Cl)c1	?	-	34.0	-	-	11.3
Cc1ccc(OCCCC(=O)NCc2ccco2)cc1	?	-	-	-	-	-
COc1ccc(N(C)S(=O)(=O)c2cccc(C(=O)OCC(=O)Nc3cc(C)ccc3OC)c2)cc1	.	.	.	.	-	.
CC(C)NC(=S)N/N=C/c1cc(Br)ccc1O	2.08µM	1.65µM	-	?	-	-
C/C(=N\NC(=O)c1ccc(N(C)C)cc1)c1ccc(C)c(C)c1	-	?	-	-	-	-
CC(C)c1ccc(NC(=S)N2CCN(C)CC2)cc1	-	-	37.1	-	-	36.9
CC(=O)Nc1ccc(-c2csc(Nc3ncccn3)n2)cc1	-	-	81	-	-	33
COc1cccc(CCc2ccccc2OCC(CN(C)C)OC(=O)CCC(=O)O)c1 (centres undefined)	4.8µM	3.4µM	.	.	.	.
COC(=O)c1c(/N=C/N(C)C)sc2c1CCN(c1ncc(C(F)(F)F)cc1Cl)C2	?	-	-	-	-	28
CN1CCN(C(=S)c2cn(CCOc3ccccc3F)c3ccccc23)CC1	?	-	-	?	?	-
Cc1ccc(NC(=O)C2Oc3ccccc3OC2C)cc1 (centres undefined)	-	-	-	-	-	15
CCNc1nc(N)nc(-c2cc(Cl)ccc2O)n1	-	-	56	?	-	49
O=c1cnnc(SCc2ccc([N+](=O)[O-])cc2)[nH]1	-	-	-	-	?	-
CCc1ccc(CN(C)C(=O)C2CCC(=O)N(CC3CCCCC3)C2)cc1 (centres undefined)	?	13.1µM	-	-	-	38.4
COC(=O)c1ccc(CSc2nnc(NC(=O)C3CC(=O)N(c4ccc5c(c4)OCCO5)C3)s2)cc1 (centres undefined)	-	?	-	-	-	19.9
CCOC(=O)c1ccc(NC(=S)NCc2cccnc2)cc1	-	-	-	-	-	13
Cc1ccsc1C(=O)NC(C)c1ccccc1 (centres undefined)	-	-	-	-	-	-
CCCCN1C(=O)NC(c2ccc(OC)cc2)C(C(=O)OCc2ccccc2)=C1C (centres undefined)	?	5.22µM	-	?	-	-
CCc1cc(C(=O)N2CCCC(Nc3ccc(F)c(F)c3)C2)n(C)n1 (centres undefined)	-	?	-	.	-	-
COc1ccccc1CNC(=O)C1CCC(CNS(=O)(=O)c2ccc(F)cc2)CC1 (centres undefined)	-	-	-	-	-	-
Cc1onc(-c2ccccc2Cl)c1C(=O)NCc1nnnn1-c1ccc(F)c(F)c1	.	.	.	.	-	.
COc1cccc(C(=O)OCCN2CCOCC2)c1	-	-	21	-	-	-
CS(=O)(=O)N(CC(=O)NC1CC2CCC1C2)c1ccc(Oc2ccccc2)cc1 (centres undefined)	?	?	-	?	-	15
COc1cc2c(cc1OC)C(CNC(=O)C=Cc1ccccc1)C2 (centres undefined)	.	.	.	.	-	.
SMILES	Pf growth 48h	Pf growth 96h	Shiga toxin inh	HCV inh	AMA1 RON2 block	CHX counter
O=C(CN1C(=O)C2CCCN2c2ncc(Cl)cc21)NCc1ccc2c(c1)OCO2 (centres undefined)	9.28µM	-	-	?	-	-
O=C(CCNS(=O)(=O)c1ccc(Br)cc1)NNC(=O)C1COc2ccccc2O1 (centres undefined)	.	.	.	-	-	.
CC(C)(C)C(=O)Nc1ccccc1N1CCN(C(=O)c2ccc(Cl)cc2)CC1	10µM	?	-	?	-	-
Nc1c(C(=O)NCCC2=CCCCC2)sc2ccc(S(=O)(=O)N3CCCCC3)cc12	13µM	?	-	-	-	-
O=C(CN1CCN(C(=O)c2cc(C3CC3)nn2-c2ccccc2)CC1)Nc1ccc(F)cc1	.	.	.	.	-	.
COC(=O)c1cc(Cl)c(NC(=O)/C=C/c2ccc(OC)cc2)cc1OC	-	-	-	?	-	-
CCOc1ccc(C(C)NC(=S)NCc2ccc(F)cc2)cc1 (centres undefined)	?	-	-	?	-	-
Cc1ccc(NC(=S)N2CCCC(O)C2)cc1 (centres undefined)	-	-	69.4	-	-	20.3
O=S(=O)(c1ccccc1)n1ccc(-c2cnc(-c3ccccc3)s2)n1	-	-	-	?	-	10.5
Cc1cccc(/C=N/NC(=O)c2ccc(NC(=O)c3ccccc3Cl)cc2)n1	-	?	-	-	-	-
O=C(CN1CCCCCC1)N/N=C/c1ccc2ccccc2c1	-	?	74	-	-	43
CC(C)C[C@H]1CN(CCCC[C@H]2CNC(=O)C(=O)N2CCC2CCCCC2)C(=O)C(=O)N1CCc1ccccc1	.	.	.	.	-	.
CC(C)(C)OC(=O)N1CCCC(C(=O)Nc2ccc(C(=O)N3CCOCC3)cc2)C1 (centres undefined)	.	.	.	-	-	.
O=C(Nc1ccc(F)cc1)C(c1ccccc1)N1CCN(c2ccncc2)CC1 (centres undefined)	.	.	.	.	-	.
COC(=O)c1ccccc1NC(=O)CNCCc1ccc(OC)c(OC)c1	-	-	-	-	-	-
COc1ccccc1CNC(=O)c1cc(-c2ccccc2C)n(CC2CC(c3cccc([N+](=O)[O-])c3)=NO2)n1 (centres undefined)	5.2µM	?	.	?	-	.
CN(C(=O)COC(=O)CCC(=O)c1ccc(F)cc1)C1CCCCC1	.	.	.	-	-	.
COc1ccc(-c2noc(-c3ccc(Br)o3)n2)cc1OC	-	.	-	-	-	-
CN1CCN(/N=C/c2ccc(N(C)c3ccccc3)cc2)CC1	-	-	59	-	-	34
Cc1cccc(C(=O)N/N=C/c2ccccn2)c1	-	-	91.3	-	-	24.7
CCNC(=O)COC(=O)c1cc(-c2ccco2)nc2ccccc12	-	-	-	-	-	-
C=CCCC(=O)Nc1nc(C)c(-c2csc(Nc3cccc(OC)c3)n2)s1	2.6µM	12µM	-	6.3µM	-	-
NS(=O)(=O)c1ccc(CNC(=O)c2ccc3c(=O)n4c(nc3c2)CCC4)cc1	-	-	.	-	-	.
CC(=O)c1ccc(N2CCN(CCC#N)CC2)c(F)c1	-	.	-	-	-	-
O=C(/C=C/c1ccco1)Nc1ccc(C(=O)N2CCOCC2)cc1	-	9.3µM	-	-	-[11.6 µM]	-
O=C(CSc1nnc2ccc(-c3ccccn3)nn12)Nc1ccc(F)cc1F	-	-	.	-	-	.
